The whole screen tested about 220,000 compounds, of which about 830 (0.38%) were called active.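 How the source made its calls: active means compound inhibiting the enzyme by more than half at any dose during confirmatory dose-response retesting; inconclusive means strong single-dose inhibitors picked by rank but not retested; inactive means the rest.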 A selection follows. Results with a measured potency or affinity are listed apart.
Target: Leucine aminopeptidase (Plasmodium falciparum (isolate 3D7)) (UniProt Q8IL11)
Sequence (Q8IL11 whole entry, looked up): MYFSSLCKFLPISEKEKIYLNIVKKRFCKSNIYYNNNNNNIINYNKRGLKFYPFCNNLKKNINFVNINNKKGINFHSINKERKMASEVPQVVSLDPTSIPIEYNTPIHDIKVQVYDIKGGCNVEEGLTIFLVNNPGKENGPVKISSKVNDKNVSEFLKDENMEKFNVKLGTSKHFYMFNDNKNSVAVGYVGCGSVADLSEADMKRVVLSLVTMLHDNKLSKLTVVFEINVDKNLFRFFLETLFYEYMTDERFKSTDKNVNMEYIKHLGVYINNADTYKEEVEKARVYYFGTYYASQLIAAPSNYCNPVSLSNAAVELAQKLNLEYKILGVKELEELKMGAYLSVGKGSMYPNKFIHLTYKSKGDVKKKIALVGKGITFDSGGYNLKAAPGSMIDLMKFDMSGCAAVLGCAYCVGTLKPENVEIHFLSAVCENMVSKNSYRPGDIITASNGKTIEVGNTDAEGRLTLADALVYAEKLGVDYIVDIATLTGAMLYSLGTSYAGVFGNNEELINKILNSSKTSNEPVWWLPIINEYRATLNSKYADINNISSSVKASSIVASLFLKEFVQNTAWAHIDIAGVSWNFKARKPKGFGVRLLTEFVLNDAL
Experiment: P. falciparum M17LAP inhibitors, primary screen, biochemical, fluorogenic H-Leu-NHMec substrate, 1536-well (AID 1619);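 further: plate controls were full reaction with DMSO carrier for no effect and no enzyme background for full effect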
Settings: recombinant M17LAP, H-Leu-NHMec fluorogenic kinetic assay; at 30 µM; active compounds read high

inhibition, inactive:
CNC(=S)Nc1cccc(Cl)c1C 0.94%
CCn1c(Cc2ccccc2)nnc1SCc1ccc([N+](=O)[O-])cc1 -12%
CC(=O)c1cccc(N=Nc2c(C)[nH]c3ccccc23)c1 -8.29%
Oc1[nH]c2ccccc2c1N=Nc1ccccc1 7.84%
Oc1[nH]c2ccccc2c1N=Nc1ccc(F)cc1 26.1%
Cc1[nH]c2ccccc2c1N=Nc1cc(C(=O)O)cc(C(=O)O)c1 21.5%
COc1cccc(CNC(=O)CCC2CCCN(Cc3cc4ccccc4o3)C2)c1 (stereo unspecified) -1.88%
O=c1cc(Cc2ccccc2)[nH]c(=S)[nH]1 0.4%
Cc1nnc(SCc2cc(=O)[nH]c(=S)[nH]2)s1 27.4%
O=C(NC1CCS(=O)(=O)C1)c1cn(-c2ccccc2)nc1-c1ccccc1 (stereo unspecified) -4.23%
Cc1cc(C)nc(N2CCCC(C(=O)NC(C)CCc3ccco3)C2)n1 (stereo unspecified) 2.6%
CC(OC(=O)CCCc1nc2ccccc2s1)C(=O)NC(N)=O (stereo unspecified) -1.53%
Cc1ccccc1S(=O)(=O)c1cc(C#N)c(=O)[nH]c1N -8.15%
COc1ccc(N(CC(=O)NCc2ccccc2)S(=O)(=O)c2c(C)noc2C)cc1 -3.73%
CCOc1ccc(NC(=S)NCc2nc3ccccc3[nH]2)cc1 -5.56%
O=C(O)CC1S/C(=N/N=C/c2ccc(-c3ccc(Cl)cc3[N+](=O)[O-])o2)NC1=O (stereo unspecified) 31.2%
Cc1ccc(-c2ccc(/C=N/N3C(=O)C4C5C=CC(CC5)C4C3=O)o2)c([N+](=O)[O-])c1 (stereo unspecified) 5.1%
COc1cc(-c2cc(C(=O)Nc3nc4ccccc4s3)c3ccccc3n2)cc(OC)c1OC 4.34%
c1ccc(CN2c3ccccc3-c3nc4ccccc4n3C2c2ccccn2)cc1 (stereo unspecified) 1.51%
COCCOC(=O)C1=C(C)NC(=O)NC1/C=C/c1ccccc1 (stereo unspecified) 0.26%
N#C/C(=C/c1ccc(F)cc1)S(=O)(=O)c1ccccc1 -4.38%
Cc1cc(C)c(/C=C(\C#N)S(=O)(=O)c2ccccc2)[nH]1 -7.74%
CC1=CC2=NC(=O)/C(=C\c3cccn3CCOc3ccccc3)C(=N)N2O1 8.69%
COc1cccc(OCCn2cccc2/C=C2/C(=N)N3OC(C)=CC3=NC2=O)c1 0.81%
Cc1nn(-c2ccccc2)c(C)c1C(=O)NCc1ccc(F)cc1 -15.7%
FC(F)(F)c1cnc(-c2cnc(-c3cccnc3)nc2)c(Cl)c1 1.19%
c1coc(-c2ncc[nH]2)c1 -2.51%
c1coc(-c2nc(-c3ccco3)c(-c3ccco3)nc2-c2ccco2)c1 48.1%
COc1ccc(/C=N/N2CCN(c3ccncc3S(=O)(=O)N3CCCCC3)CC2)cc1 0%
CCCn1c(C)cc(C(=O)COC(=O)c2nccnc2N)c1C 6.47%
Cc1cc(C(=O)OCC(N)=O)c(C)n1-c1ccccc1 3.65%
CCOc1ncccc1C(=O)OCC(=O)c1cc(C)n(Cc2ccco2)c1C 6.52%
Cc1cc(C(=O)COC(=O)c2cccnc2Cl)c(C)n1-c1c(C)n(C)n(-c2ccccc2)c1=O 10.5%
COc1ccc(Nc2nc(N)nc(CN3CCC(Cc4ccccc4)CC3)n2)cc1 -2.44%
CCOC(=O)CC(=O)CSc1n[nH]c(=O)[nH]c1=O -5.31%
C=CCn1c(SCC(=O)c2ccc(OC)cc2)nnc1-c1cc2cccc(OC)c2o1 3.95%
C=CCn1c(SCC(=O)c2ccc(O)c(O)c2)nnc1-c1cccnc1 22.5%
CCn1c(SCC(=O)C(C)(C)C)nnc1-c1ccccc1OC 6.79%
CCn1c(SCC(=O)O)nnc1-c1ccccc1OC -7.5%
CCC(=O)Nc1ccc(C(=O)NNC(=O)C(c2ccccc2)c2ccccc2)cc1 5.41%
O=C(CNC(=O)c1ccc([N+](=O)[O-])cc1)N/N=C\c1ccc(OC(=O)c2ccccc2)cc1 -2.63%
COc1ccc(S(=O)(=O)NCCc2ccccc2)cc1 -1.2%
Cc1nn(C)cc1/C=N/NC(=O)Cn1cncn1 0.36%
C=CCN1C(=O)CC(C(=O)NC)SC1=Nc1ccc(C(=O)OCC)cc1 (stereo unspecified) 4.4%
CC(=O)Nc1c(C(=O)N2CCN(c3ccccn3)CC2)cnn1-c1ccc(C)cc1 11%
CC1=CC(C)C2C(=O)N(O)C(=O)C2C1 (stereo unspecified) 1.69%
CN(c1ccc(F)cc1)S(=O)(=O)c1ccc(Cl)c(C(=O)OCC(=O)NCc2ccco2)c1 4.4%
COc1ccc(NS(=O)(=O)c2cccs2)c(OC)c1 -8.72%
COc1ccc(S(=O)(=O)/N=C2/NC(=O)/C(=C\c3ccco3)S2)cc1 22.2%
NC1=NC(=O)/C(=C\c2ccco2)S1 25.9%
COc1ccc(Nc2nc3ccccc3nc2NS(=O)(=O)c2cccs2)cc1 9.26%
O=C1CN(C(=O)CCN2CCOCC2)C(c2ccccc2)c2cc(Br)ccc2N1 (stereo unspecified) 8.27%
Cc1cc(C=O)c(C)n1-c1ccc(Cl)c(C(=O)O)c1 14.1%
Cc1cc(/C=C2/C(=O)NN(c3ccccc3)C2=O)c(C)n1-c1ccc(O)cc1 -3.4%
CCCC(C)c1nnc(NC(=O)C(=O)OCC)s1 (stereo unspecified) 2.47%
O=C(NNC(=S)NC(=O)c1ccccc1[N+](=O)[O-])c1ccccc1[N+](=O)[O-] 51.9%
O=C(NC(=S)NNS(=O)(=O)c1ccccc1)c1ccc([N+](=O)[O-])cc1 21.4%
O=C(NNS(=O)(=O)c1ccccc1)c1cccnc1 1.34%
O=C(NC(=S)NNS(=O)(=O)c1ccc(Cl)cc1)c1cccnc1 20%
CCOC(=O)C1C(=O)C=C(Nc2ccccc2F)CC1c1ccccc1 (stereo unspecified) 10.8%
CCOC(=O)C(C(=O)OCC)N(C#N)c1nc(OC)nc(N(C)C)n1 3.46%
O=Cc1cccc(Oc2ncccn2)c1 3.35%
CCOC(=O)N1CCC(Nc2c(NCCCN(CC)CC)c(=O)c2=O)CC1 -6.21%
O=C1CCC(=O)N1c1cccc(OS(=O)(=O)c2ccccc2)c1 10.4%
Cc1cc(C(F)(F)F)n2nc(-c3cnn(C)c3C(F)(F)F)c(Br)c2n1 4.73%
O=C(NCc1ccccc1)N[C@@H](Cc1ccccc1)C(=O)O 27.9%
O=C(Cc1ccccc1)N[C@@H](Cc1ccc(O)cc1)C(=O)O 7.55%
NS(=O)(=O)c1ccc(NC(=O)N[C@@H](Cc2ccccc2)C(=O)O)cc1 9.55%
COC(=O)[C@H](Cc1ccccc1)NC(=O)NCc1cccs1 7.7%
COc1ccccc1Nc1nc2ccc(C)cc2cc1C#N 5.31%
COc1ccc(N2CCN(c3nc4ccccc4n3CC(=O)c3ccccc3)CC2)cc1 12.7%
Cc1ccc(S(=O)(=O)/C=C2\NC(=O)CS2)cc1 34.6%
O=C1CS/C(=C/C(=O)c2cccc(Cl)c2)N1 16%
O=C(O)c1ccc(/C=N/NC(=O)c2cc(-c3cccs3)nc3ccccc23)cc1 -43.1%
CC1CCC(N2CCN(c3ncccn3)CC2)CC1 (stereo unspecified) 1.15%
Cc1ccc(-c2cc(-c3ccccc3C)[nH]n2)c(O)c1 9.91%
Cc1ccc(O)c(-c2cc(-c3ccccc3C)[nH]n2)c1 -1.23%
Cc1ccc(NC(=O)CSC2=C(C#N)C(c3ccco3)C3=C(CC(C)(C)CC3=O)N2)cc1 (stereo unspecified) 1.21%
C=C(C)C(=O)Oc1ccc(N2C(=O)CCC2=O)cc1 15.3%
O=C(CSc1nc2ccccc2c(=O)n1CCCN1CCOCC1)Nc1cccc(S(=O)(=O)N2CCCCCC2)c1 -0.76%
CCOc1ccccc1NC(=O)N1CCN(S(C)(=O)=O)CC1 -3.49%
CCn1cc(CNC(=O)/C=C/c2cnn(C)c2)c(C)n1 -7.7%
O=c1cc(O)c(-c2ccc(Cl)c(Cl)c2)c(Cl)[nH]1 4.59%
Nc1cc(-c2cccc([N+](=O)[O-])c2)[nH]n1 10.1%
Clc1ccc(-c2n[nH]c3c2CCC3)cc1Cl -3.59%
O=[N+]([O-])c1cccc(-c2ccn[nH]2)c1 0.95%
Cc1ccc([N+](=O)[O-])cc1S(=O)(=O)N1CCCCC1C(=O)O (stereo unspecified) 11.7%
COc1cccc(CN2CCN(C(=O)CC(C)C)CC2)c1 -2.21%
O=C1CNC(=O)/C(=C/c2ccco2)N1 6.62%
Cc1cc(/C=N/Nc2ccc([N+](=O)[O-])cn2)c(C)n1-c1ccccc1 9.51%
Cc1ccc(-n2c(C)cc(/C=N/Nc3ccc([N+](=O)[O-])cn3)c2C)cc1 -7.78%
Cc1ccnc2nc(C(=O)NCc3cccs3)nn12 -0.8%
NS(=O)(=O)c1ccc(CCNC(=O)C2CCN(S(=O)(=O)c3c(Cl)cccc3Cl)CC2)cc1 1.28%
Cc1cc(C)cc(N(CC(=O)Nc2ccccc2C(=O)N2CCOCC2)S(C)(=O)=O)c1 -5.57%
CC#CCC(CC#CC)c1nc2ccccc2c(=O)n1N -1.78%
Cc1ccc(-c2noc(CCC(=O)NC3CCCc4ccccc43)n2)cc1 (stereo unspecified) -3.35%
